# In all, about 5,500 compounds went through this assay and about 2,000 (36%) were called active. About 18% were inconclusive and are not listed. The list shows a part of the results. A number with no mark means an inactive call. No stated cut-off is given here; in the data, active means normalized growth mostly below about 0.91 (no sharp cut-off); inconclusive means no clear call, values can overlap the other calls; inactive means mostly above about 0.92.
# Assay: chemical genetic growth profiling, strain panel (AID 1159580);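 further: tested at 20 µM; growth read once vehicle control cultures reached saturation at 30 °C; 1 = growth at the plate median or of vehicle wells; lower values mean less growth of the strain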
# Conditions: S. cerevisiae deletion strains, growth OD
structure (smiles),measurement,setting,value
CCCCCCNC(=O)n1cc(F)c(=O)[nH]c1=O,normalized growth,"locus YAL021C, strain ccr4, hits give low values",0.934
same,normalized growth,"locus YAL026C, strain drs2, hits give low values",0.849 (active)
same,normalized growth,"locus YAL030W, strain snc1, hits give low values",0.96
same,normalized growth,"locus YBL061C, strain skt5, hits give low values",0.972
same,normalized growth,"locus YBR009C, strain hhf1, hits give low values",0.861 (active)
same,normalized growth,"locus YBR023C, strain chs3, hits give low values",0.937
same,normalized growth,"locus YBR171W, strain sec66, hits give low values",0.996
same,normalized growth,"locus YBR231C, strain swc5, hits give low values",0.988
same,normalized growth,"locus YBR279W, strain paf1, hits give low values",0.834 (active)
same,normalized growth,"locus YCL011C, strain gbp2, hits give low values",0.91
same,normalized growth,"locus YCL016C, strain dcc1, hits give low values",0.86 (active)
same,normalized growth,"locus YCL069W, strain vba3, hits give low values",0.842 (active)
same,normalized growth,"locus YCR088W, strain abp1, hits give low values",0.934
same,normalized growth,"locus YDL005C, strain med2, hits give low values",0.941
same,normalized growth,"locus YDL040C, strain nat1, hits give low values",0.991
same,normalized growth,"locus YDR001C, strain nth1, hits give low values",0.995
same,normalized growth,"locus YDR069C, strain doa4, hits give low values",0.803 (active)
same,normalized growth,"locus YDR137W, strain rgp1, hits give low values",0.553 (active)
same,normalized growth,"locus YDR159W, strain sac3, hits give low values",1.22 [resistant] (active)
same,normalized growth,"locus YDR195W, strain ref2",0.678 (active)
same,normalized growth,"locus YDR297W, strain sur2, hits give low values",0.978
same,normalized growth,"locus YDR334W, strain swr1, hits give low values",0.93
same,normalized growth,"locus YDR335W, strain msn5, hits give low values",0.782 (active)
same,normalized growth,"locus YDR392W, strain spt3, hits give low values",0.776
same,normalized growth,"locus YEL003W, strain gim4, hits give low values",0.895 (active)
same,normalized growth,"locus YEL037C, strain rad23, hits give low values",0.894 (active)
same,normalized growth,"locus YEL061C, strain CIN8 (second series), hits give low values",0.95
same,normalized growth,"locus YER015W, strain faa2, hits give low values",0.889 (active)
same,normalized growth,"locus YER016W, strain bim1, hits give low values",0.899 (active)
same,normalized growth,"locus YER111C, strain swi4, hits give low values",0.923
same,normalized growth,"locus YER155C, strain BEM2 (second series), hits give low values",0.767 (active)
same,normalized growth,"locus YFR010W, strain ubp6, hits give low values",0.757 (active)
same,normalized growth,"locus YGL167C, strain pmr1, hits give low values",0.918
same,normalized growth,"locus YGL173C, strain kem1, hits give low values",0.897 (active)
same,normalized growth,"locus YGL227W, strain vid30, hits give low values",0.99
same,normalized growth,"locus YGL240W, strain doc1, hits give low values",0.971
same,normalized growth,"locus YGL253W, strain hxk2, hits give low values",0.613 (active)
same,normalized growth,"locus YHR013C, strain ard1, hits give low values",0.933
same,normalized growth,"locus YHR027C, strain rpn1, hits give low values",0.911 (active)
same,normalized growth,"locus YHR030C, strain SLT2, hits give low values",0.532 (active)
same,normalized growth,"locus YHR079C, strain IRE1, hits give low values",0.45 (active)
same,normalized growth,"locus YHR142W, strain chs7, hits give low values",0.741 (active)
same,normalized growth,"locus YJL092W, strain hpr5, hits give low values",0.912 (active)
same,normalized growth,"locus YJL095W, strain BCK1 (second series), hits give low values",0.945
same,normalized growth,"locus YJL095W, strain BCK1, hits give low values",0.541 (active)
same,normalized growth,"locus YJL115W, strain asf1, hits give low values",0.941
same,normalized growth,"locus YJL129C, strain trk1, hits give low values",0.76 (active)
same,normalized growth,"locus YJL154C, strain vps35, hits give low values",0.943
same,normalized growth,"locus YJL164C, strain tpk1, hits give low values",0.865 (active)
same,normalized growth,"locus YJL166W, strain qcr8, hits give low values",0.902 (active)
same,normalized growth,"locus YJR066W, strain TOR1, hits give low values",0.407 (active)
same,normalized growth,"locus YKL160W, strain elf1, hits give low values",0.907
same,normalized growth,"locus YKR026C, strain gcn3, hits give low values",0.993
same,normalized growth,"locus YKR091W, strain srl3, hits give low values",0.975
same,normalized growth,"locus YLL001W, strain dnm1, hits give low values",0.773 (active)
same,normalized growth,"locus YLL026W, hits give low values",0.974
same,normalized growth,"locus YLL041C, strain sdh2, hits give low values",0.979
same,normalized growth,"locus YLR027C, strain aat2, hits give low values",0.956
same,normalized growth,"locus YLR113W, strain HOG1, hits give low values",0.607 (active)
same,normalized growth,"locus YLR221C, strain rsa3, hits give low values",0.697 (active)
same,normalized growth,"locus YLR258W, strain gsy2, hits give low values",0.884 (active)
same,normalized growth,"locus YLR262C, strain YPT6 (second series), hits give low values",0.528 (active)
same,normalized growth,"locus YLR320W, strain mms22, hits give low values",0.733 (active)
same,normalized growth,"locus YLR342W, strain FKS1, hits give low values",0.938
same,normalized growth,"locus YLR357W, strain rsc2, hits give low values",0.803 (active)
same,normalized growth,"locus YLR370C, strain arc18, hits give low values",0.923
same,normalized growth,"locus YLR384C, strain iki3, hits give low values",0.963
same,normalized growth,"locus YML120C, strain ndi1, hits give low values",0.92
same,normalized growth,"locus YMR058W, strain fet3, hits give low values",0.926
same,normalized growth,"locus YMR125W, strain sto1, hits give low values",0.958
same,normalized growth,"locus YMR129W, hits give low values",0.987
same,normalized growth,"locus YMR205C, strain PFK2, hits give low values",0.898
same,normalized growth,"locus YMR231W, strain pep5, hits give low values",0.942
same,normalized growth,"locus YNL071W, strain lat1, hits give low values",0.891 (active)
same,normalized growth,"locus YNL183C, strain NPR1, hits give low values",0.48 (active)
same,normalized growth,"locus YNL209W, strain ssb2, hits give low values",0.959
same,normalized growth,"locus YNL248C, strain rpa49, hits give low values",0.589 (active)
same,normalized growth,"locus YNL322C, strain KRE1 (second series), hits give low values",0.936
same,normalized growth,"locus YNR049C, strain mso1, hits give low values",0.931
same,normalized growth,"locus YOR001W, strain rrp6, hits give low values",0.257 (active)
same,normalized growth,"locus YOR070C, strain gyp1, hits give low values",0.958
same,normalized growth,"locus YOR080W, strain dia2, hits give low values",0.968
same,normalized growth,"locus YOR083W, strain WHI5, hits give low values",0.84 (active)
same,normalized growth,"locus YOR106W, strain vam3, hits give low values",0.668 (active)
same,normalized growth,"locus YOR231W, strain MKK1, hits give low values",0.41 (active)
same,normalized growth,"locus YOR265W, strain rbl2, hits give low values",0.968
same,normalized growth,"locus YOR270C, strain vph1, hits give low values",0.518 (active)
same,normalized growth,"locus YOR290C, strain snf2, hits give low values",0.723 (active)
same,normalized growth,"locus YPL051W, strain arl3, hits give low values",0.843 (active)
same,normalized growth,"locus YPL078C, strain atp4, hits give low values",0.77 (active)
same,normalized growth,"locus YPL106C, strain sse1, hits give low values",0.722 (active)
same,normalized growth,"locus YPL240C, strain hsp82, hits give low values",0.978
same,normalized growth,"locus YPL256C, strain CLN2, hits give low values",0.564 (active)

# — PubChem BioAssay AID1159580 (chemical genetic matrix, 2015)
